Screening data: PubChem BioAssay, several laboratories
The list is not random: actives were taken first. Their share in the collection is about 3.2%.
GDH-TPI inh: GDH-TPI coupling enzyme inhibitors, primary screen, artefact control for M. tuberculosis FBA inhibitor project, biochemical, absorbance, full deck | GDH-TPI coupled enzyme counterscreen, NADH absorbance | inhibition, % at 4.8 µM | 360,000 compounds, 1.2% hits | AID 588335, 2011; in the data active means inhibition above about 30%
Mtb FBA inh: Mtb FBA enzyme inhibitors, primary screen, biochemical, fluorescence, strain H37Rv; Fructose-bisphosphate aldolase (Mycobacterium tuberculosis (strain ATCC 25618 / H37Rv)), …; purified M. tuberculosis FBA, fluorescence read-out; inhibition, % at 1 µM; 360,000 compounds, 2.3% hits; AID 588726, 2011; in the data active means inhibition above about 27%
Yp Topo-I inh: Yersinia pestis topoisomerase I inhibitors, primary screen, biochemical, cleavage product accumulation, plate reader, single point; DNA topoisomerase I (Yersinia pestis CO92); Y. pestis Topo-I cleavage product accumulation; activity, % at 10 µM; 360,000 compounds, 0.064% hits; AID 504884, 2011; in the data active means activity above about 50%, passing the limit was not always enough
TcdB inh: TcdB glycohydrolase inhibitors, primary screen, biochemical, single point, plate reader. Toxin B (Clostridioides difficile), P18177. TcdB glycohydrolase enzymatic assay. inhibition, % at 9.99 µM. 350,000 compounds, 0.24% hits. AID 652162, 2013; in the data active means inhibition above about 10%
PrPC surface inh: inhibitors of human cell surface prion protein PrPC, primary screen, cell-based, TR-FRET | Major prion protein (Homo sapiens), P04156 | TR-FRET read-out | inhibition, % at 13.8 µM | 370,000 compounds, 0.43% hits; in the data active means inhibition above about 24%
Numbers stand for hits; - = inactive; . = no result shown; + = active, no number.

SMILES | GDH-TPI inh | Mtb FBA inh | Yp Topo-I inh | TcdB inh | PrPC surface inh
O=C(CC1S/C(=N/N=C/c2cccs2)NC1=O)Nc1ccccc1F (stereo unspecified) | 32.9 | - | - | - | -
Cc1cc(C)c(S(=O)(=O)NCCc2ccncc2)c(C)c1 | - | - | - | - | -
C=CCOC(Cn1ccnc1)c1ccc(Cl)cc1Cl (stereo unspecified) | - | - | - | - | -
Cc1ccc(C(=O)Nc2ccc(N3CCCC3)cc2)cc1 | - | - | - | - | -
Nc1ccc(-c2nc3ncccc3o2)c(O)c1 | 58.6 | + | - | - | -
Cc1cccc(-c2nnc(NC(=O)c3ccc(N4C(=O)CCC4=O)cc3)s2)c1 | - | - | - | - | -
CNC(=O)/C(C#N)=C\c1cc(C)n(-c2ccc(N3CCOCC3)cc2)c1C | 31 | - | - | - | -
CCc1cc(=O)oc2cc(C)cc(OCC(=O)NCCc3c[nH]c4ccccc34)c12 | - | - | - | - | -
COc1ccc(NC(=O)Nc2ccc3c(c2)CC(=O)N([C@H](C)CO)C[C@@H](C)[C@@H](CN(C)Cc2ccc(-c4ccccc4)cc2)O3)cc1 | . | . | . | - | .
CN(C)/C=C/C(=O)/C=C/c1ccc(Cl)cc1Cl | - | - | - | - | -
COc1ccc(NC(=O)N(C)C[C@@H]2OCCCC[C@@H](C)Oc3ccc(NS(=O)(=O)c4ccc(C)cc4)cc3C(=O)N([C@@H](C)CO)C[C@H]2C)cc1 | . | . | . | - | .
CCOC(=O)c1ccc(-n2c(CCC(=O)O)ccc2-c2ccc(F)cc2)cc1 | - | - | - | 17.0 | -
Cc1ccc(C(=O)N(CC(=O)NC2CCCCC2)c2ccccc2C)s1 | - | - | - | - | -
O=C(/C=C\c1cn(-c2ccccc2)nc1-c1ccccc1)Nc1nccs1 | - | - | - | . | -
C=CCc1c(C)nc(C)nc1N/N=C/c1ccc(N(C)C)cc1 | 49.8 | - | - | . | -
COc1ccc(Nc2nc(-c3ccccc3)nc3ccccc23)cc1S(=O)(=O)N1CCOCC1 | 40.3 | - | - | - | -
Cc1cc(C)n(CCC(=O)N/N=C/c2ccc(O)cc2O)n1 | 31 | - | - | . | -
O=C(c1coc(=O)c(Br)c1)N1CCCc2ccccc21 | - | 141 | - | . | -
CCCn1c2ccccc2c2nnc(SCC(=O)OC)nc21 | - | - | - | . | -
O=C(O)COc1ccc2nsnc2c1Cl | - | 42 | - | . | -
CCCNC(=O)[C@@H]1[C@@H](CO)[C@@H]2Cn3c(ccc(-c4cccc(F)c4)c3=O)[C@@H]2N1C(C)=O | . | . | . | - | .
NC(=O)C1CCN(C(=O)c2cc(-c3ccc(Cl)s3)nc3ccccc23)CC1 | 34 | 127 | - | - | -
Cc1cc(=O)oc2c3c(cc(OCC(=O)N4CCC[C@H]4C(=O)O)c12)OC(C)(C)CC3 | - | + | - | - | -
COCC(=O)N(C)C[C@@H]1Oc2cc(C#CCC(C)C)ccc2S(=O)(=O)N([C@H](C)CO)C[C@H]1C | . | . | . | - | .
CC(=O)Nc1cc2c3c(cccc3c1)-c1ccccc1-2 | - | 140 | - | - | -
SMILES | GDH-TPI inh | Mtb FBA inh | Yp Topo-I inh | TcdB inh | PrPC surface inh
O=C(Nc1nc2ccc(S(=O)(=O)N3CCCC3)cc2s1)c1ccco1 | 39.0 | - | - | - | -
CCC(=O)N(C)C[C@@H]1Oc2cc(C#CC3CCCCC3)ccc2S(=O)(=O)N([C@H](C)CO)C[C@@H]1C | . | . | . | - | .
O=C(Nc1cc(Cl)cc(Cl)c1)N[C@@H]1CC[C@@H](CCNS(=O)(=O)c2cccc(F)c2)O[C@H]1CO | . | . | . | - | .
O=C(O)c1ccccc1NS(=O)(=O)c1ccc(NN=Cc2ccccc2F)c([N+](=O)[O-])c1 | 32 | - | - | - | -
O=C(O)c1ccc(N/N=C/c2ccncc2)cc1 | 32 | - | - | - | -
C(=N\Nc1nc2ccccc2[nH]1)/c1ccc2ncccc2c1 | 33.0 | - | - | - | -
Cc1ccc(S(=O)(=O)NNc2nc3ccccc3nc2C(F)(F)F)cc1 | - | - | - | . | -
CC(=O)NS(=O)(=O)c1ccc(NC(=O)/C=C/c2cn(-c3ccccc3)nc2-c2ccccc2)cc1 | 43.0 | - | - | - | -
Cc1cc(=O)oc2cc(OC(=O)CCN3C(=O)c4ccccc4C3=O)ccc12 | - | + | - | - | -
O=C(CCSCc1ccc(Cl)cc1)NCCC1=CCCCC1 | . | . | 65.1 | - | -
CN(C)C(=O)CCC(=O)N(C)CC1CCCN(CCc2ccc(F)cc2)C1 (stereo unspecified) | - | 188 | - | - | -
CC(C)(C)c1cc(Cl)c(O)c(NC(=S)NC(=O)c2cccnc2)c1 | - | - | - | 10 | -
O=C(N/N=C/c1c[nH]c2ccccc12)c1ccc(Br)cc1 | - | - | - | - | -
CN1CCCCN2[C@H](C1)[C@H](c1ccc(Br)cc1)[C@@H]2CO | . | . | . | - | .
CC(C)(O)c1ccccc1CC[C@@H](SCC1(CC(=O)O)CC1)c1cccc(/C=C/c2ccc3ccc(Cl)cc3n2)c1 | 31.4 | - | - | . | .
O=C(C[C@H]1C=C[C@@H](NC(=O)NC2CCCCC2)[C@H](CO)O1)NCc1ccc(Cl)cc1 | . | . | . | - | .
Cc1ccc2c(CN3CCN(S(=O)(=O)c4ccc(Cl)cc4)CC3)cc(=O)oc2c1C | - | - | - | - | -
Nc1nnc(CC(=O)N/N=C/c2ccc([N+](=O)[O-])cc2)s1 | - | - | - | - | -
COC(=O)c1sc(NC(=O)c2ccc(C)o2)nc1C | 35 | - | - | - | -
COc1cccc(-c2cn(CC[C@H]3CC[C@H](NS(=O)(=O)Cc4ccccc4)[C@H](CO)O3)nn2)c1 | . | . | . | - | .
COc1ccc(-c2cn(CC[C@@H]3CC[C@@H](NC(=O)Cc4ccccn4)[C@@H](CO)O3)nn2)cc1 | . | . | . | - | .
COc1cc(C2C(=O)c3ccccc3C2=O)ccc1O | - | - | - | - | -
Nc1nnc(/C=C/c2cccc([N+](=O)[O-])c2)s1 | 44.3 | - | - | - | -
COC(=O)c1ccc(/C=C/c2c(-c3ccc(OC)cc3)oc3ccc(N4CCOCC4)cc23)cc1 | - | - | - | - | -
Cc1ccc(CNC(=O)CC(C)S(=O)(=O)c2ccc3c(c2)NC(=O)CO3)cc1 (stereo unspecified) | - | - | - | - | -
SMILES | GDH-TPI inh | Mtb FBA inh | Yp Topo-I inh | TcdB inh | PrPC surface inh
C/C(=N/Nc1ccccc1C(=O)O)c1cccs1 | 33.2 | - | - | - | -
CCN1CCN(c2ccc(S(=O)(=O)N3CCOCC3)cc2NC(=O)/C=C/c2ccc(OC)c(OC)c2)CC1 | 34 | - | - | - | -
CCOC(=O)c1cc2c(=O)n3ccccc3nc2n(CC2CCCO2)c1=NC(C)=O (stereo unspecified) | - | . | - | . | -
C[C@@H]1CN([C@@H](C)CO)C(=O)Cc2cc(NC(=O)C3CCCCC3)ccc2O[C@H]1CN(C)C | . | . | . | - | .
COc1ccc(-c2noc(C3CCCN(C(=O)Nc4cccc(C)c4)C3)n2)cc1 (stereo unspecified) | . | . | . | . | -
COc1ccc(/C=N/NC(=O)c2cccc(Br)c2)cc1CN1CCOCC1 | - | - | - | - | -
Nc1ccc2nc(-c3ccccc3)[nH]c2c1 | - | + | - | . | -
CN(C)Cc1c(O)c(Cl)cc2c3c(c(=O)oc12)CCCC3 | - | + | - | . | -
